We go through 18 compounds from PubChem BioAssay (NCATS).

Test [1] is described as follows: qHTS to identify inhibitors of the type 1 interferon - major histocompatibility complex class I in skeletal muscle: primary screen against the NCATS Pharmaceutical Collection (AID 1347407). In a few lines:
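Luminescence from HiBiT-tagged endogenous HLA-B*08:01 served as the read-out of IFN-beta-induced MHC class I in CRISPR-engineered C25cl48 myoblasts. Cells received 4 ng/ml IFN-beta plus compound (high final 46 uM, […]) for 24 h.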

Test [2] can be described thus: qHTS to identify inhibitors of the type 1 interferon - major histocompatibility complex class I in skeletal muscle: primary screen against the NCATS LOPAC collection (AID 1347405). In a few lines:
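IFN-beta-stimulated (4 ng/ml) HLA-B HiBiT knock-in myoblasts, compound-treated 24 hrs up to 46 uM final; signal via LgBiT complementation and furimazine luminescence.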

A short description of test [3]: qHTS for inhibitors of adenylyl cyclases using a fission yeast platform: a pilot screen against the NCATS LOPAC library (AID 1347410). In outline:
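Fission yeast qHTS: CHP2027 cells (AC9-GNAS-PDE4D2, fbp1-GFP), 5x10^6 cells/mL working density, EMM + His/Lys/Ura; LOPAC at up to 57 µM final; 18 h dark, 30C; GFP by laser cytometry. DPI positive control, DMSO vehicle.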

The nature of test [4]: qHTS to identify inhibitors of the type 1 interferon - major histocompatibility complex class I in skeletal muscle: primary screen against the NCATS Mechanism Interrogation Plate v5.0 (MIPE) Libary (AID 1347411). In a few lines: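 IFN-beta-driven (4 ng/ml) HLA-B-HiBit expression in CRISPR-tagged C25cl48 myoblasts; compounds 11-pt, 1:3, max 46 uM, 24 hr exposure; lytic NanoLuc complementation luminescence.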

A short description of test [5]: DH5-alpha competent E. coli microbial cell viability qHTS against the NCATS CANVASS Library (AID 1347377). In a few lines:
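Overnight incubation at 37C, 5% CO2 of E. coli DH5-alpha (diluted to 0.2 OD) with compounds precedes BacTiter-Glo addition. Luminescence, acquired after 20 min at room temperature, reflects viable-cell ATP.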

Test [6] in a line: qHTS for H2AX Agonists against the NCATS CANVASS Library (AID 1347378). In a few lines:
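CHO-K1, 1000 cells/well, o/n 37C; cpd several conc, 3 hr 37C, 0.76% DMSO; lyse 30 min RT; cryptate anti-pH2AX(S139) + d2 anti-H2AX, 24 hr RT; HTRF 665/620.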

The nature of test [7]: qHTS for Inflammasome Signaling Inhibitors: IL-1-beta AlphaLISA screen against the NCATS CANVASS Library (AID 1347379). In a few lines:
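THP-1, 1 hr compound pre-incubation, then LPS 250 ng/mL + ATP 1.25 mM (final); 16 hr total with compound; IL-1B AlphaLISA, ex 680/em 615 nm; 11-point qHTS, up to 57.5 uM final.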

Test [8] in a line: qHTS for Antimalaria activity screened against the NCATS CANVASS Library (AID 1347380). In a few lines:
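Measures proliferation or cytotoxicity against Dd2 blood stages in 72 h cultures, 11-point qHTS dosing, with SYBR Green fluorescence as read-out; dihydroartemisinin titration served as control.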

A short description of test [9]: Inflammasome Signaling qHTS Counterscreen: IL-1-beta AlphaLISA counterscreen against the NCATS CANVASS Library (AID 1347381). In outline: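 Here, no cellular stimulation occurs; compounds in an 11-point series meet 4 pg purified IL-1-beta directly. Bead-based AlphaLISA detection follows (1 h acceptor/antibody, then 30 min donor, dark, room temperature), with excitation at 680 nm.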

Test [10] can be described thus: Cytotoxicity qHTS for assessment of Hepg2 cells membrane integrity screened against the NCATS CANVASS Library (AID 1347387). In outline: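 Membrane damage in HepG2 monolayers was estimated from released LDH, measured with CytoTox-ONE (ex 560/em 590 nm), after 5 hr treatment across 0.59 nM - 46 uM final.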
Test [11] is described as follows: qHTS assay for small molecule disruptors of mitochondrial membrane potential screened against the NCATS CANVASS Library (AID 1347389). In outline: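 Cells (HepG2) seeded the day before received compound or DMSO for 1 hr, then Mito-MPS dye for 30 min at 37C; emission at 590 nm over 535 nm gave the polarization signal.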
A short description of test [12]: Secretion counterscreen for inhibitors of the SERCaMP assay screened against the NCATS CANVASS Library (AID 1347390). In a few lines:
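SH-SY5Y-GLuc STOP cells; 4 h attach; cpds 0.001 - 77 uM (qHTS, 11 pts), 20 h 37C/5% CO2; coelenterazine in glow buffer; luminescence, 5 s exposure.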

Test [13] is described as follows: qHTS for activators of Nrf2/ARE signaling pathway screened against the NCATS CANVASS Library (AID 1347391). In outline: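 Activation of Nrf2/ARE was scored in ARE-bla HepG2 cells after 16 h compound exposure using CCF4 beta-lactamase fluorescence ratio readings.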
Test [14] is described as follows: qHTS for activators of dead-cell proteases activity screened against the NCATS CANVASS Library (AID 1347392). In outline:
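HepG2, 2000 cells/well, 18 h attach; cpd 11-pt, 5 h 37C 5% CO2; CytoTox-Glo (AAF-aminoluciferin) 15 min RT; luminescence read.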

Test [15] in a line: qHTS for inhibitors of ER calcium dysfunction: SERCaMP assay screened against the NCATS CANVASS Library (AID 1347393). In a few lines:
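SH-SY5Y GLuc-SERCaMP, 1000 cells/well, 4 h attach; cpd 16 h, 37C/5% CO2; thapsigargin (added as 6x 600 nM) 4 h; coelenterazine; luminescence. Reduced reporter release = ER Ca stabilization.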

Test [16] is described as follows: Vero-766 cells viability qHTS against the NCATS CANVASS Library: Counterscreen for Zika virus inhibition assay (AID 1347394). In outline: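 Vero 766, no virus; 1000 cells/well; o/n attach; cpd 11-pt; 72 h, 37C, 5% CO2; CTG luminescence; cell-free media wells = 100% inhibition.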
Test [17] can be described thus: qHTS for inhibitors of Wild type Zika virus screened against the NCATS CANVASS Library (AID 1347396). In a few lines: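 Protection against wild-type Zika cytopathic effect is measured in African green monkey Vero 766 cells exposed to an 11-point compound series. Surviving cells are quantified by CellTiter Glo luminescence after 72 h.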
A short description of test [18]: Viability qHTS for inhibitors of the SERCaMP assay screened against the NCATS CANVASS Library (AID 1347400). In outline:
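Measures loss of viability in SERCaMP reporter SH-SY5Y cells treated for 48 h with compounds; luminescent ATP detection by CellTiter-Glo.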

Test [19] can be described thus: Redox Reaction Profiling qHTS: Assay Interference Panel against the NCATS CANVASS Library (AID 1347401). In outline:
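Fluorescence read-out (525 nm excitation, 598 nm emission) at time zero and after 15 min in the dark tracked resorufin formation. Mix: 5 uM resazurin, 200 uM DTT, HEPES pH 7.3 buffer with NaCl.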

A short description of test [20]: qHTS for inhibitors of Rabies Virus screened against the NCATS CANVASS Library (AID 1347402; calls by dose curve).

Results filed as inconclusive are left out. Active and inactive are the calls of the source. Unless noted, calls follow the shape of the dose curve; as a rule, active = well fitted curve in the direction sought with a large enough effect; inconclusive = small, poorly fitted or top-dose-only effect, or another doubt; inactive = no such curve, though single readings can be large; an effect the other way counts as inactive or inconclusive.

Take `CN1C(=O)[C@@H](NC(=O)c2cc3ccccc3[nH]2)N=C(c2ccccc2)c2ccccc21`: in test [1], the Potency entry was “inactive”.

In the case of `CCC(OC(C)=O)C(CC(C)NC)(c1ccccc1)c1ccccc1` (configuration not stated), in test [1], the Potency entry is “inactive”.

As to `C=CCOC(Cn1ccnc1)c1ccc(Cl)cc1Cl` (configuration not stated), in test [1], the Potency result is “inactive”.

With `CCNc1nc(Cl)nc(NCC)n1`, the Potency result in test [1] is “inactive”.

`CC(C)(O)C(Cl)(Cl)Cl`: the Potency entry in [1] was “inactive”.

In the case of `O=C(NC(=O)c1c(F)cccc1F)Nc1cc(Cl)c(OC(F)(F)C(F)C(F)(F)F)cc1Cl` (configuration not stated), the Potency result in test [1] was “inactive”.

`COc1ccc(C(=O)N2CCCC2=O)cc1`: the outcome in test [2] and in test [3] was inactive. Besides, the Potency result in test [1] and in test [4] was “inactive” each time.

Regarding `CC(C)NCC(O)c1ccc(N)c(C#N)c1` (configuration not stated), the Potency entry in test [1] was “inactive”.

Regarding `Cc1nc2ccccc2c(=O)n1-c1ccccc1Cl`, the Potency result in [1] was “inactive”.

On to `CN1[C@@H]2CC[C@H]1CC(OC(=O)c1cc(Cl)cc(Cl)c1)C2` (some centres not stated), for which the Potency result in test [1] is “inactive”.

With `C[C@@H]1CN(C2CCC(C#N)(c3ccc(F)cc3)CC2)CC[C@]1(C(=O)O)c1ccccc1` (some centres not stated), in test [1], the Potency entry was “inactive”.

For the compound `O=C(O)Cc1ccccc1`, in [1], the Potency entry is “inactive”.

On to `CCN(CC)C(C)C(=O)c1ccccc1` (configuration not stated), for which the Potency entry in [1] is “inactive”.

On to `OC(O)C(Cl)(Cl)Cl`, for which the Potency entry in [1] was “inactive”.

For `CN(C)CCc1c[nH]c2ccccc12`, the call in test [5], in test [6], in test [7], in test [8], in [9] and in test [10] was inactive. Moreover, the call in [11], in test [12], in [13], in test [14], in test [15] and in [16] was inactive. Also, the compound was classed as inactive in test [17], in test [18], in test [19] and in test [20]. In addition, in [1], the Potency entry is “inactive”.

Consider `CC1=C2[C@H]3OC(=O)[C@@H](C)[C@@H]3CC[C@@]2(C)C=CC1=O`, for which the Potency result in [1] was “inactive”.

Take `CCOC(=O)C(c1c(O)c2ccccc2oc1=O)c1c(O)c2ccccc2oc1=O`: in [1], the Potency entry was “inactive”.

As to `CN(C)CCc1c[nH]c2ccc(O)cc12`, the Potency result in [1] is “inactive”.
